Compound activity as filed in PubChem BioAssay.
CCT modulator = changes cytosolic chaperonin activity; purified chaperonin ATPase assay, HTRF ADP detection, 30 min; activity change, % (test concentration not listed), hits read low; 0.3% of 360,000 active; AID 651819; in the data active means activity change below about -30%
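ATPase activity: ADP formed was measured by HTRF Transcreener (665/615 nm ratio) after 30 min at 37 deg C with 10 uM ATP. Compounds screened at one 76 uM concentration against 40 or 20 nM TRiC in Tris pH 7.4/KCl/MgCl2/DTT buffer.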
S-ASM inh = blocks human secretory acid sphingomyelinase; placental ASM, HMU-PC fluorogenic substrate, 60 min; 0.006% of 340,000 active; P17405; Potency, µM (doses to about 57.5 µM), most hits filed as inhibitors
Target sequence (P17405 47-631 limits assumed): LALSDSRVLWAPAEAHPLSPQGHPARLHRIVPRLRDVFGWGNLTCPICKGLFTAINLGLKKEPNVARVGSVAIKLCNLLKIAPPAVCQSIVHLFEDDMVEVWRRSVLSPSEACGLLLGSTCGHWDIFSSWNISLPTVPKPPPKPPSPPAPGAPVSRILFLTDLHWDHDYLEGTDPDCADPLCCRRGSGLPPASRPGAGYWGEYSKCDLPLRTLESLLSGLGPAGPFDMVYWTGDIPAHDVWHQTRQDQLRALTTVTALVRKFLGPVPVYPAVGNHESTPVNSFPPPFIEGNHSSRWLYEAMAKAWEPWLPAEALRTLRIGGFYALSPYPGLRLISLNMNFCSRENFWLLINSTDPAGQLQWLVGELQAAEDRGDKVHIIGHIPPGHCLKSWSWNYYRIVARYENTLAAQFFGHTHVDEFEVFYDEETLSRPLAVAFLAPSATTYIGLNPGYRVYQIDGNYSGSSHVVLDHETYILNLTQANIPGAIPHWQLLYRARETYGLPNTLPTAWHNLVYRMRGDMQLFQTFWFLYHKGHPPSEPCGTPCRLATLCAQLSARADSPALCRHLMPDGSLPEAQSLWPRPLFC
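Human placenta-derived ASM preincubated with compound 10 min at room temperature, then reacted with 9 uM (final) fluorogenic HMU-PC substrate for 60 min at 37 C. Stop solution raises pH to 10; fluorescence read at Ex 386/Em 447 nm.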
Mm-Cpn inhibitor = blocks the Methanococcus maripaludis chaperonin Mm-Cpn; Potency, µM (highest dose often 76.9 µM), actives largely listed as inhibitors; purified Mm-Cpn ATPase, ADP Transcreener TR-FRET; 0.031% of 330,000 active; further: nearly all actives have a fitted effect of over 80% in size
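Reaction buffer contained 30 mM Tris pH 7.4, 100 mM KCl, 5 mM MgCl2 and 1 mM DTT. Mm-CPN (25 nM final) hydrolysed 10 uM ATP over 30 min at 37°C; ADP was read by HTRF.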
PINK1 expr mod = PINK1 expression modulation. PINK1 immunofluorescence, high-content cytometry, 24 h. Potency, µM (doses to about 76.6 µM), usual class: activators. 0.2% of 410,000 active. AID 624263; active means well fitted activation curve with a large enough effect; inconclusive means small, poorly fitted or top-dose-only effect; cell line not stated here; further: nearly all actives have a fitted effect of over 65% in size
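Fluorescence from anti-PINK1 antibody, together with nuclear and cell stains, was scanned on a laser-scanning cytometer. Before staining, stable-line cells were incubated 24 hours with compounds at 5 concentrations; primary antibody 12 h at 10 degrees C.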
p53 reactivation = mutant p53 re-activation in reporter cells; H1299 p53-A138V BP100-luciferase reporter, luminescence, 24 h; Potency, µM (highest dose often 92.2 µM), most hits filed as activators; 0.063% of 320,000 active; AID 504706; further: nearly all actives have a fitted effect of over 45% in size
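H1299 (p53-null), stable ts p53-A138V + BP100-Luc; 1000 cells/well, Opti-MEM/10% FBS; cpd 4 pt, 1:5; 24 h, 37 deg C, 5% CO2; detection reagent 10 min RT; luminescence.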
12-LOX inh = inhibitors of human 12S-lipoxygenase ALOX12 | purified 12hLO, xylenol orange hydroperoxide absorbance | 1.1% of 580,000 active | Potency, µM (doses to about 108 µM), actives largely listed as inhibitors | P18054
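Purified human 12hLO at 150 nM in 25 mM Hepes, 0.01% Triton X-100, pH 7.0, preincubated 15 min at room temperature with compound. Reaction started with 40 uM arachidonic acid, 30 min at room temperature. Hydroperoxide measured by Fe-xylenol orange, 573/405 nm absorbance ratio.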
A number is an active result; i = inactive; ? = inconclusive; nt = not tested or not shown; ! = not active in a repeat; [ ] = another dose, or the depositor's remark. Only some compounds are listed: those with a hit (about 1.4% of all), similar ones and a draw of the others. Unless noted, the call rests on the fitted dose curve; in most records, active means well fitted curve in the direction sought with a large enough effect; inconclusive means small, poorly fitted or top-dose-only effect, or another doubt; inactive means no such curve, though single readings can be large; an effect the other way counts as inactive or inconclusive.

SMILES	CCT modulator	S-ASM inh	Mm-Cpn inhibitor	PINK1 expr mod	p53 reactivation	12-LOX inh
CCN1C=C(Cc2ccc(OC)cc2)C2=C(C1)C(c1ccc(OC)cc1)C(C#N)=C(N)O2 (configuration not stated)	i	i	i	i	i	17.8µM
COc1cccc(/C(O)=C2\C(=O)C(=O)N(c3ccccn3)C2c2cccc(Br)c2)c1 (configuration not stated)	nt	nt	nt	nt	nt	35µM
Cc1ccc([N+](=O)[O-])c(C)c1N	nt	nt	nt	nt	nt	i
C=CCc1ccccc1OCC(O)CN1CCOCC1 (configuration not stated)	i	i	nt	i	nt	40µM
CC(C)/C=N/NC(=O)CCCCC(=O)N/N=C/C(C)C	nt	nt	nt	nt	nt	i
COc1ccc(/C=C(\C#N)C(=O)C(C)(C)C)cc1OCc1cccc(C(F)(F)F)c1	nt	nt	nt	nt	nt	i
CCOc1ccc(-n2c(-c3ccc(OC)cc3)c[n+]3c2CCCCC3)cc1	i	i	i	16µM	i	i
Cc1cccc(NCc2cc(C(C)(C)C)c(O)c(C(C)(C)C)c2)c1	nt	nt	nt	nt	nt	10µM
Cc1ccc(C)n1C1C(=O)N(C)c2ccccc21 (configuration not stated)	nt	nt	nt	nt	nt	i
CSCCC(NC(=O)/C(=C\c1ccco1)NC(=O)c1ccco1)C(=O)O (configuration not stated)	i	i	i	i	nt	?
CC(OC(=O)CCOc1ccccc1)C(=O)Nc1ccc(S(N)(=O)=O)cc1 (configuration not stated)	nt	nt	nt	nt	nt	i
COc1ccccc1CNC[C@@H]1C=C(C)[C@H](Cc2nc3c(C)cccc3[nH]2)C[C@H]1C(C)C	nt	nt	nt	nt	nt	56µM
Cc1cccc(C(=O)NC(=S)Nc2ccc(Cc3ccncc3)cc2)c1	i	i	i	i	i	45µM
COc1ccccc1C1CC(=O)Oc2cc(C)c(Cl)cc21 (configuration not stated)	i	i	i	i	i	40µM
CC[C@@]1(C(=O)OC)N[C@H](CN(C)C(=O)COc2ccccc2)[C@@H]2C(=O)N(C)C(=O)[C@@H]21	i	i	i	i	i	?
Cc1ccc(C2NC(=O)NC3=C2CCc2ccccc23)cc1 (configuration not stated)	i	i	i	i	?	?
Cc1cccc(OCC(=O)N2CCC3(CC2)NC(=O)N(c2ccc(F)cc2)N3)c1	nt	nt	nt	nt	nt	4.5µM
O=C(NCCCc1ccccn1)c1ccc2nc(-c3ccc(F)cc3)cn2c1	nt	nt	nt	nt	nt	i
COc1ccc(-c2cc(NC(=O)c3ccc(S(=O)(=O)NCC4CCCO4)cc3)ccc2OC)cc1 (configuration not stated)	nt	nt	nt	nt	nt	i
CCN(CC)c1ccc(CNc2nc3ccccc3n2C(C)C)cc1	i	i	i	22µM	i	i
O=C1C2CC=C(Cl)CC2C(=O)N1CC1OCCc2ccccc21 (configuration not stated)	i	i	i	i	i	20µM
COc1ccc(CNC(=O)C(NC(C)=O)C(=O)Nc2ccc(C(C)C)cc2)cc1 (configuration not stated)	-41	i	i	i	i	i
CCOc1ccc(/C=C2\SC(=O)N(CCNC(=O)C3COc4ccccc4O3)C2=O)cc1OC (configuration not stated)	-35	i	i	i	i	i
CCNC(=S)Nc1cc(-c2ccc(Cl)cc2)[nH]n1	i	i	i	i	i	5.62µM
COc1ccc(C(=O)N2N=C(c3ccccc3)CC2c2ccc3nccnc3c2)cc1 (configuration not stated)	nt	nt	nt	nt	nt	i
SMILES	CCT modulator	S-ASM inh	Mm-Cpn inhibitor	PINK1 expr mod	p53 reactivation	12-LOX inh
CCOc1cccc(C(=O)NC(=S)Nc2cccc(NC(=O)c3ccccc3Cl)c2)c1	i	i	i	i	i	11µM
CC1CCCCC1NC(=O)COC(=O)c1ccc([N+](=O)[O-])o1 (configuration not stated)	i	i	i	i	i	i
Cc1ccc(CN2C(=O)C(=O)c3cc(Br)cc(C)c32)cc1	nt	nt	nt	i	nt	14µM
COCCCn1c(=O)cc(C)[nH]c1=S	-39	i	i	i	i	i
CCS(=O)(=O)N1CCN(c2ccccc2)CC1	-40	i	i	i	i	i
COC1=C(OC)C(=O)C(Sc2ccc3ccccc3c2)=CC1=O	i	i	nt	i	nt	2µM
CN(c1ccccc1)P(=O)(N(C)c1ccccc1)N(C)c1ccccc1	i	i	i	16µM	i	i
CC(C)(C)C1CCCCC1NC(=O)c1ccc(Cl)nc1 (configuration not stated)	nt	nt	nt	nt	nt	i
CC1(C)CC(C(N)=S)CCO1 (configuration not stated)	i	i	i	i	i	i
Cc1nnc(SCC(=O)c2ccc(F)c(F)c2)n1Cc1ccccc1	nt	nt	nt	nt	nt	i
CC[C@]12c3[nH]c4ccc(Cl)cc4c3CCN1C(=O)[C@@H](CC(=O)NCC13CC4CC(CC(C4)C1)C3)C[C@@H]2C(=O)N1CCN(C(=O)C2CC2)CC1	i	i	i	?	i	40µM
CC(C)(C)CCN1CC(Oc2cccc(C(=O)N3CCOCC3)c2)C1	nt	nt	nt	nt	nt	22µM
Cc1ccc(C(=O)C2=C(O)C(=O)N(c3ncccn3)C2c2ccccc2F)o1 (configuration not stated)	-66	i	i	i	i	?
S=c1[nH]nc(-c2cccnc2)n1/N=C/C=C/c1ccco1	i	i	i	i	i	?
CCN(CC)C(=S)Nc1ccc(C(=O)O)cc1	nt	nt	nt	nt	nt	i
CCCCC1CCC(C(=O)NC2CCS(=O)(=O)C2)CC1 (configuration not stated)	-46	i	i	i	i	i
CCCn1c(/C=C/c2ccco2)nc2ccccc21	i	i	i	i	?	?
C[C@@H](NC(=O)Nc1ccc(Cl)cc1)c1onc(-c2ccccc2)c1C(=O)O	nt	nt	nt	nt	nt	i
Cc1nn(C)c(Cl)c1S(=O)(=O)N[C@@H](c1ccccc1)[C@]1(C)C[C@H]1[C@@H](C)C(=O)Nc1ccc2ccccc2c1	-70	i	i	i	i	i
CN(C)c1ccc(C=Nc2ccc(N(C)C)cc2)cc1	i	i	?	i	39.8µM	?
CCN1C(=O)/C(=C2\C=Cc3ccccc3N2CC)SC1=S	i	i	i	i	i	i
CC1C/C(=N\NC(=S)NCc2ccccc2)CC(C)(C)C1 (configuration not stated)	i	i	i	i	i	?
O=C(SCc1c(O)c2ccccc2oc1=O)c1ccccc1	i	nt	nt	i	nt	28µM
COc1ccc(-c2c(C)oc3cc(OC(=O)c4ccccc4)ccc3c2=O)cc1	nt	nt	nt	nt	nt	i
C/C(CCC12CC3CC(CC(C3)C1)C2)=N\NC(N)=S	i	i	i	i	i	10µM
Cc1ccc(C)c(NC(=O)c2ccccn2)c1	i	i	i	i	i	i
O=c1ccc2cc3c4c(c2o1)CCCN4CCC3	i	i	i	i	i	i
O=C(OCC12CC3CC(CC(C3)C1)C2)c1ccc(NCc2cc(O)ccc2O)cc1	i	i	nt	i	nt	16µM
O=C1C2=C(Nc3ccccc3SC2c2ccccc2C(F)(F)F)c2ccccc21 (configuration not stated)	nt	nt	nt	13µM	nt	i
